Experimental data from PubChem BioAssay AID2620 (National Center for Advancing Translational Sciences (NCATS), 2010).
Records with an inconclusive call do not appear. The source made the active and inactive calls. Calls follow the shape of the dose curve; as a rule, active = well fitted curve in the direction sought with a large enough effect; inconclusive = small, poorly fitted or top-dose-only effect, or another doubt; inactive = no such curve, though single readings can be large or run the other way.

target: Pyruvate kinase PKM (Homo sapiens) (UniProt P14618); assay: Secondary LDH Assay for Activators of Human Pyruvate Kinase M1 Isoform: for Probe SAR; conditions: purified hPK-M1, LDH-coupled NADH fluorescence kinetic; series mostly up to 58.2 µM
Sequence (P14618 whole entry, looked up, canonical isoform): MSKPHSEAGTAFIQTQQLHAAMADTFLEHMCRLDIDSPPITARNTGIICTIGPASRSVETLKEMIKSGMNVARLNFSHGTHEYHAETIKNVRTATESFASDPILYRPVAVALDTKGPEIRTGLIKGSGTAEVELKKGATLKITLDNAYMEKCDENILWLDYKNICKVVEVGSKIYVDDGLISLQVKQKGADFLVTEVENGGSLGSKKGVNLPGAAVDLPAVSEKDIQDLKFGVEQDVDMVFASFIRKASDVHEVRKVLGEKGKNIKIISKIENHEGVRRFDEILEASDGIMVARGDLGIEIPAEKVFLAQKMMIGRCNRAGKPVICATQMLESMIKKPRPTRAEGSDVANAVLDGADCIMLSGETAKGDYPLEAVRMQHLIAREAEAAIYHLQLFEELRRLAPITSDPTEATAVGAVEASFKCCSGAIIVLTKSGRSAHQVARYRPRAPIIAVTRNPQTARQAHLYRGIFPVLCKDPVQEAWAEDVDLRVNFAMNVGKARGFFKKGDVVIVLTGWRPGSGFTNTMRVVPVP
Description: NIH Chemical Genomics Center [NCGC]
Matthew G. Vander Heiden, M.D., Ph.D. [Harvard Medical School, 77 Avenue Louis Pasteur, Boston, MA 02115]
Human pyruvate kinase […] (hPK-M1)enzyme was supplied as a highly purified (>95% pure) preparation from Harvard Medical School and a secondary assay was used to evaluate compounds. This assay couples the formation of pyruvate from […] using lactate dehydrogenase (LDH) and NADH. The depletion of NADH is followed in a fluorescent-based kinetic assay that follows the formation of pyruvate to lactate, as catalyzed LDH. Pyruvate kinase substrates, PEP and ADP, were present in the assay at 0.1 mM and 4 mM respectively. In this kinetic assay initial rates were determined by following the fluorescence of NADH depletion.
NCGC Assay Protocol Summary:
Three uL of substrate mix (final concentration, 50 mM Tris-Cl pH 8.0, 200 mM KCl, 15 mM MgCl2, 0.1 mM PEP, 4.0 mM ADP, and 0.2 mM NADH) was dispensed into black-solid 1536 well plates. 23 nL of compounds were delivered by a pin tool and 1 uL of enzyme mix (final concentrations, 10 nM hPK-M1 and 1 uM of LDH) was added. Plates were immediately placed in ViewLux (Perkin Elmer) and NADH fluorescence was determined at 30 second exposure intervals for between 3 and 6 minutes. Data were normalized to the uninhibited controls.

outcome, inactive:
O=C1CCc2cc(S(=O)(=O)Nc3cccnc3)ccc2N1
COc1cccc(Cn2ncc3c4sc(S(C)=O)cc4n(C)c3c2=O)c1 (stereo not given)
O=C1c2ccccc2C(=O)N1c1ccc2ncccc2c1
Cc1ccc(NS(=O)(=O)c2cc3c(cc2Cl)CCC(=O)N3)cc1C
COc1ccc(Nc2c(-c3ccc(C)o3)nc3ccccn23)cc1
Cc1ccc(NS(=O)(=O)c2ccc3c(c2)N(C)CCO3)cc1C
Cc1ccc(-c2nc3cnccn3c2Nc2ccc(C(C)C)cc2)o1
O=C1CCc2cc(S(=O)(=O)Nc3ccc(Cl)c(Cl)c3)ccc2N1
O=C1CCc2cc(S(=O)(=O)Nc3cccc4ccccc34)ccc2N1
O=C1c2ccccc2C(=O)N1Cc1ccncc1
Cc1ccc(NS(=O)(=O)c2cc3c(cc2F)NC(=O)CC3)cc1Cl
Cc1cc(NS(=O)(=O)c2ccc3c(c2)CCC(=O)N3)ccc1F
O=C1c2ccccc2C(=O)N1c1ccccn1
Cc1ccc(NS(=O)(=O)c2ccc3c(c2)CCC(=O)N3)cc1C
Cc1ccc2nc(-c3ccc(C)o3)c(Nc3ccc4c(c3)OCO4)n2c1
CCCCN1C(=O)c2ccccc2C1=O
O=C1c2ccccc2C(=O)N1c1cccc(Cl)c1
CC(=O)Nc1cccc(S(=O)(=O)Nc2ccc(C)c(C)c2)c1
O=C1c2ccccc2C(=O)N1c1cc(=O)c2ccccc2[nH]1
Nc1cc(S(=O)(=O)N2CCN(S(=O)(=O)c3ccc4c(c3)OCCO4)CC2)ccn1
Cc1ccc(C)c(OC2=NS(=O)(=O)c3ccccc32)c1
O=S1(=O)N=C(Oc2ccccc2Cl)c2ccccc21
Cc1ccccc1Nc1c(-c2ccc(Cl)s2)nc2ccccn12
O=C1c2ccccc2C(=O)N1c1nccs1
O=C1c2ccccc2C(=O)N1c1cccc2cnccc12
Cc1ccc(NS(=O)(=O)c2ccc(N3CCCC3=O)cc2)cc1C
Cc1cc(N2C(=O)c3ccccc3C2=O)n[nH]1
Cc1cccc(OC2=NS(=O)(=O)c3ccccc32)c1
Cc1ccc(NS(=O)(=O)c2cc3c(cc2-c2ccccc2)NC(=O)CO3)cc1C
Cc1ccc(NS(=O)(=O)c2cc3c(cc2-c2cn[nH]c2)NC(=O)CO3)cc1C
O=S1(=O)N=C(Oc2ccccc2)c2ccccc21
Cc1cc(C)n2c(Nc3ccccc3)c(-c3ccc(C)o3)nc2n1
O=C1CCc2cc(S(=O)(=O)Nc3cccc(Br)c3)ccc2N1
Cc1ccc(Cl)cc1NS(=O)(=O)c1cc2c(cc1F)NC(=O)CC2
O=S1(=O)N=C(Oc2ccc(Cl)cc2)c2ccccc21
CSc1cc2c(s1)c1cnn(Cc3cccc(O)c3)c(=O)c1n2C
CCNc1cccc(S(=O)(=O)N2CCN(S(=O)(=O)c3ccc4c(c3)OCCO4)CC2)c1
Cc1ccc(NS(=O)(=O)c2ccc3c(c2)CCC(=O)N3)cc1
Nc1cccc(S(=O)(=O)N2CCCN(S(=O)(=O)c3ccc4c(c3)OCCO4)CC2)c1
O=C1CCc2cc(S(=O)(=O)Nc3ccccc3-c3ccccc3)ccc2N1
